Results from PubChem BioAssay (NCI).
Compounds without any hit were thinned out: in the full panel of roughly 79,000, 15% have a hit. Active and inactive are the calls of the source. Rule as the data show it: active = growth inhibition above about 70%; inactive = the rest.

How the values were obtained:
[1] = NCI Yeast Anticancer Drug Screen. Data for the rad50 strain (AID 155);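 also: 0% = growth of vehicle-only cultures of the same strain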; details: S. cerevisiae rad50 strain growth inhibition, stronger effect = higher value
Summary of the method: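 Relative growth inhibition (compound vs vehicle) was measured in yeast with a defined repair-gene alteration.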

[2] = NCI Yeast Anticancer Drug Screen. Data for the mec2-1 strain (AID 157); details: S. cerevisiae mec2-1 strain, stronger effect = higher value
Summary of the method: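 Mutant yeast (mec2-1) grown with compound; growth inhibition relative to vehicle control reported.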

[3] = NCI Yeast Anticancer Drug Screen. Data for the sgs1 mgt1 strain (AID 161);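 also: 0% = growth of cultures given vehicle only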; details: S. cerevisiae sgs1 mgt1 strain, stronger effect = higher value
Summary of the method: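 Percent growth inhibition was derived by comparing compound-exposed mutant yeast with vehicle-exposed cultures. The strain carries alterations in DNA damage repair.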

[4] = NCI Yeast Anticancer Drug Screen. Data for the cln2 rad14 strain (AID 165);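 also: 0% = growth equal to vehicle treated cultures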; details: S. cerevisiae cln2 rad14 strain, stronger effect = higher value
Summary of the method: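 Readout is yeast growth inhibition versus vehicle-treated controls, using a strain with cln2 and rad14 alterations exposed to compound.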

[5] = NCI Yeast Anticancer Drug Screen. Data for the bub3 strain (AID 167); details: S. cerevisiae bub3 mutant strain, stronger effect = higher value
Summary of the method: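 Screening used yeast with an engineered genetic alteration affecting cell cycle control. Compound-exposed cultures were compared with vehicle cultures, and reduced growth was taken as inhibition.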

[6] = NCI Yeast Anticancer Drug Screen. Data for the mlh1 rad18 strain (AID 175); details: S. cerevisiae mlh1 rad18 strain growth inhibition, stronger effect = higher value
Summary of the method: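 Genetically defined yeast (DNA repair-deficient) exposed to compounds; growth inhibition determined relative to vehicle.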

[7] = at 5.0 µM (retest, dose inferred, filed as 0.5)
[8] = at 50.0 µM (retest, dose inferred, filed as 5.0)

Measured: growth inhibition

CC(O)C(=O)NC1CCCCC1 (stereo not drawn)
inactive: [1]; [7] 3% | [1]; [8] 26% | [2]; [7] 1% | [2]; [8] 1% | [3]; [7] 1% | [3]; [8] 12% | [4]; [7] 1% | [4]; [8] 3% | [5]; [7] 2% | [5]; [8] -4% | [6]; [7] 3% | [6]; [8] 17%

CC(CC=O)CC=O
inactive: [1]; [7] 15% | [2]; [7] 3% | [2]; [8] 32% | [3]; [7] 18% | [4]; [7] 3% | [4]; [8] 31% | [5]; [7] -5% | [5]; [8] -7% | [6]; [7] 16%
active: [1]; [8] 82% | [3]; [8] 78% | [6]; [8] 79%

CN=c1ss/c(=N\C(=S)N(C)C)n1C1CCCCC1
inactive: [1]; at 50.0 µM unless noted -9.6% | [2]; at 50.0 µM unless noted -0.55% | [3]; at 50.0 µM unless noted 14% | [4]; at 50.0 µM unless noted 13.1% | [5]; at 50.0 µM unless noted 0%

Fc1ccc([I+]c2ccc(F)cc2)cc1
inactive: [1]; [7] 12% | [2]; [7] 2% | [2]; [8] 43% | [3]; [7] 24% | [4]; [7] 9% | [4]; [8] 32% | [5]; [7] 33% | [6]; [7] 17%
active: [1]; [8] 89% | [3]; [8] 84% | [5]; [8] 90% | [6]; [8] 81%

CC(=O)OCC(OC(C)=O)C(OC(C)=O)C(OC(C)=O)C(OC(C)=O)C(=O)NC1CCc2ccccc2C1 (stereo not drawn)
inactive: [1]; at 50.0 µM unless noted 24.8% | [2]; at 50.0 µM unless noted 2.6% | [3]; at 50.0 µM unless noted 13.6% | [4]; at 50.0 µM unless noted 30.4% | [5]; at 50.0 µM unless noted 0.25%

CC(C)C(C)(C)c1ccc(O)cc1
inactive: [1]; [7] -34% | [2]; [7] -2% | [2]; [8] 68% | [3]; [7] 3% | [4]; [7] 2% | [4]; [8] 26% | [5]; [7] 2% | [5]; [8] 61% | [6]; [7] 2%
active: [1]; [8] 70% | [3]; [8] 75% | [6]; [8] 74%

CCCCNc1ccc(Nc2ccccc2)cc1
active: [1]; [8] 95% | [2]; [8] 96% | [3]; [8] 97% | [4]; [8] 87% | [5]; [8] 97% | [6]; [8] 94%
inactive: [1]; [7] 1% | [2]; [7] 1% | [3]; [7] 14% | [4]; [7] 1% | [5]; [7] 2% | [6]; [7] -40%

O=C(O)/C=C\C(=O)Nc1cccc2ccccc12
inactive: [1]; [7] 4% | [1]; [8] 60% | [2]; [7] -1% | [2]; [8] 30% | [3]; [7] 7% | [4]; [7] -1% | [4]; [8] 8% | [5]; [7] -1% | [5]; [8] 42% | [6]; [7] -35% | [6]; [8] 25%
active: [3]; [8] 88%

NN1CCOC(c2ccccc2)C1 (stereo not drawn)
inactive: [1]; [7] 15% | [1]; [8] 57% | [2]; [7] 11% | [2]; [8] 24% | [3]; [7] 7% | [3]; [8] 49% | [4]; [7] 0% | [4]; [8] 4% | [5]; [7] 34% | [5]; [8] 61% | [6]; [7] -12% | [6]; [8] 28%

C=CCc1cc(-c2cc(CC=C)c(O)c(CN(CC)CC)c2)cc(CN(CC)CC)c1O
inactive: [1]; at 50.0 µM unless noted -9% | [2]; at 50.0 µM unless noted -5.2% | [3]; at 50.0 µM unless noted -20% | [4]; at 50.0 µM unless noted -18% | [5]; at 50.0 µM unless noted -12.1%

C/C(CC(C)C(=O)O)=N/NC(N)=O (stereo not drawn)
inactive: [1]; [7] 0% | [1]; [8] 34% | [2]; [7] -8% | [2]; [8] 5% | [3]; [7] 0% | [3]; [8] 40% | [4]; [7] -6% | [4]; [8] -2% | [5]; [7] -1% | [5]; [8] 20% | [6]; [7] -31% | [6]; [8] 43%

C/C(N=NC(=S)N1CC2CCC(CC2)C1)=C1\C=CC=CN1O
inactive: [4]; at 50.0 µM unless noted 69.5%
active: [1]; at 50.0 µM unless noted 80.3% | [2]; at 50.0 µM unless noted 85.7% | [3]; at 50.0 µM unless noted 82.2% | [5]; at 50.0 µM unless noted 78%

Oc1ccc(Cc2ccccc2Cl)c(O)c1
inactive: [1]; [7] 1% | [2]; [7] -4% | [3]; [7] -3% | [4]; [7] 1% | [5]; [7] -1% | [6]; [7] -22%
active: [1]; [8] 99% | [2]; [8] 99% | [3]; [8] 99% | [4]; [8] 98% | [5]; [8] 99% | [6]; [8] 98%

CCCCOC(=O)COc1c(Cl)ccc(Cl)c1Cl
inactive: [1]; at 50.0 µM unless noted 6.95% | [2]; at 50.0 µM unless noted -0.75% | [3]; at 50.0 µM unless noted 7% | [4]; at 50.0 µM unless noted -3.5% | [5]; at 50.0 µM unless noted 11.3%

Cc1nc(-c2ccc(N=Cc3ccc(N4CCC5(CCCCC5)CC4)cc3)cc2)cs1
inactive: [1]; at 50.0 µM unless noted 25% | [2]; at 50.0 µM unless noted -2.05% | [3]; at 50.0 µM unless noted 15.7% | [4]; at 50.0 µM unless noted 18.6% | [5]; at 50.0 µM unless noted 6.1%
